Experimental data from PubChem BioAssay AID1159580 (chemical genetic matrix, 2015).
In all, about 5,500 compounds went through this assay and about 2,000 (36%) were called active. Inconclusive results (about 18%) are left out. Rule as the data show it: active = normalized growth mostly below about 0.91 (no sharp cut-off); inconclusive = no clear call, values can overlap the other calls; inactive = mostly above about 0.92. Some of the results follow.

Assay: chemical genetic growth profiling, strain panel (AID 1159580);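 also: tested at 20 µM; growth read once vehicle control cultures reached saturation at 30 °C; 1 = growth at the plate median or of vehicle wells; lower values mean less growth of the strain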
Details: S. cerevisiae deletion strains, growth OD

Measured: normalized growth

COC(=O)[C@H]1[C@H]2C[C@H]3c4[nH]c5ccccc5c4CCN3C[C@H]2CC[C@@H]1O
inactive: locus YAL013W, strain DEP1, active compounds read low 0.998 | locus YBR021W, strain FUR4, active compounds read low 1 | locus YBR229C, strain ROT2, active compounds read low 1.01 | locus YCL029C, strain bik1, active compounds read low 1 | locus YDL035C, strain GPR1, active compounds read low 1.01 | locus YDL074C, strain BRE1, active compounds read low 1.02 | locus YDL101C, strain DUN1, active compounds read low 1.01 | locus YDL134C, strain PPH21, active compounds read low 1.01 | locus YDL185W, strain tfp1, active compounds read low 1.01 | locus YDL192W, strain arf1, active compounds read low 1 | locus YDR101C, strain arx1, active compounds read low 1.01 | locus YDR150W, strain NUM1, active compounds read low 1.01 | locus YDR162C, strain NBP2, active compounds read low 1.01 | locus YDR318W, strain mcm21, active compounds read low 1 | locus YDR388W, active compounds read low 1 | locus YDR502C, strain sam2, active compounds read low 1.01 | locus YEL061C, strain CIN8, active compounds read low 1.01 | locus YER110C, active compounds read low 1 | locus YER155C, strain BEM2, active compounds read low 1.01 | locus YER167W, strain BCK2, active compounds read low 1.01 | locus YGL078C, strain dbp3, active compounds read low 1.01 | locus YGL086W, strain mad1, active compounds read low 1.01 | locus YGL248W, strain PDE1, active compounds read low 1.01 | locus YGR135W, strain pre9, active compounds read low 0.988 | locus YGR229C, strain SMI1, active compounds read low 1.01 | locus YGR252W, strain gcn5, active compounds read low 0.977 | locus YHR030C, strain SLT2, active compounds read low 1.01 | locus YHR079C, strain IRE1 (second series), active compounds read low 1 | locus YHR094C, strain hxt1, active compounds read low 1 | locus YHR129C, strain ARP1, active compounds read low 1.01 | locus YHR200W, strain rpn10, active compounds read low 1.01 | locus YIL066C, strain RNR3, active compounds read low 1.02 | locus YIL073C, strain SPO22, active compounds read low 1 | locus YIL125W, strain kgd1, active compounds read low 0.999 | locus YIR030C, strain dcg1, active compounds read low 0.999 | locus YJL095W, strain BCK1, active compounds read low 1.02 | locus YJL134W, strain LCB3, active compounds read low 1.01 | locus YJL168C, strain set2, active compounds read low 0.998 | locus YJL187C, strain SWE1 (second series), active compounds read low 1.03 | locus YJR043C, strain POL32, active compounds read low 1.02 | locus YKL009W, strain mrt4, active compounds read low 1 | locus YKL068W, active compounds read low 0.993 | locus YKL085W, strain MDH1 (second series), active compounds read low 1.01 | locus YKL085W, strain MDH1, active compounds read low 1.01 | locus YKL190W, strain CNB1, active compounds read low 1.01 | locus YKR001C, strain vps1, active compounds read low 1.02 | locus YLR039C, strain RIC1, active compounds read low 1.08 | locus YLR058C, strain SHM2, active compounds read low 1.02 | locus YLR102C, strain apc9, active compounds read low 1 | locus YLR262C, strain YPT6, active compounds read low 1.08 | locus YLR268W, strain sec22, active compounds read low 1 | locus YLR330W, strain CHS5, active compounds read low 1.01 | locus YLR342W, strain FKS1 (second series), active compounds read low 0.984 | locus YLR371W, strain rom2, active compounds read low 0.999 | locus YLR418C, strain cdc73, active compounds read low 0.985 | locus YML016C, strain PPZ1, active compounds read low 1.01 | locus YML032C, strain rad52, active compounds read low 0.998 | locus YML124C, strain tub3, active compounds read low 0.993 | locus YMR078C, strain ctf18, active compounds read low 1.01 | locus YMR223W, strain ubp8, active compounds read low 0.992 | locus YMR263W, strain SAP30, active compounds read low 1.01 | locus YMR307W, strain GAS1, active compounds read low 0.95 | locus YNL067W, strain RPL9B, active compounds read low 1.02 | locus YNL233W, strain BNI4, active compounds read low 1.02 | locus YNL250W, strain rad50, active compounds read low 1.02 | locus YNL271C, strain bni1, active compounds read low 1.01 | locus YNL298W, strain CLA4, active compounds read low 0.988 | locus YNL307C, strain MCK1, active compounds read low 1.01 | locus YNR052C, strain pop2, active compounds read low 0.998 | locus YOL012C, strain htz1 0.805 | locus YOL147C, strain pex11, active compounds read low 1.01 | locus YOR061W, strain CKA2, active compounds read low 1.01 | locus YOR069W, strain VPS5, active compounds read low 1.01 | locus YOR136W, strain idh2, active compounds read low 0.998 | locus YOR144C, strain elg1, active compounds read low 1 | locus YOR184W, strain ser1, active compounds read low 1.01 | locus YOR316C, strain cot1, active compounds read low 1.01 | locus YPL241C, strain CIN2, active compounds read low 1.01 | locus YPR119W, strain clb2, active compounds read low 1 | locus YPR141C, strain kar3, active compounds read low 0.992 | locus YPR163C, strain tif3, active compounds read low 1.01 | locus YPR167C, strain met16, active compounds read low 1 | strain wtn01, active compounds read low 1.01
